Assay results reported in paper PMC11006913.
Numbering of substitutions follows the chain as printed.

How the values were obtained:
Experiment in all cases: PBM; 200 nM protein, PBS
Conditions in all cases: dsDNA, one strand shown
HOXC10 = HOXC10 (Homo sapiens, UniProt Q9NYD6 254-340)
NKX3-2 [1] = target: NKX3-2 (Homo sapiens, UniProt P78367 192-278, P234S)
NKX3-2 [2] = target: NKX3-2 (Homo sapiens, UniProt P78367 192-278)
ALX4 [3] = target: ALX4 (Homo sapiens, UniProt Q9H161 200-286)
PAX4 [4] = target: T1, PAX4 (Homo sapiens, UniProt O43316 9-242, R200K)
T1 sequence: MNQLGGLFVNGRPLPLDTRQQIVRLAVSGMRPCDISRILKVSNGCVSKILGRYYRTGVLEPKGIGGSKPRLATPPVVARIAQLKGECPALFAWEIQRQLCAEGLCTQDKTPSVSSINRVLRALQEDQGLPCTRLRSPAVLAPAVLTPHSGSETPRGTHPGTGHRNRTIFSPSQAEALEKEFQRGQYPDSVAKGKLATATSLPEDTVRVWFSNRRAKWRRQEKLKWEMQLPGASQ

PRRX1 = PRRX1 (Homo sapiens, UniProt P54821 80-166, F113S)
PAX4 [5] = target: T2, PAX4 (Homo sapiens, UniProt O43316 9-242)
T2 sequence: T1 sequence with K192R

HOXB6 = HOXB6 (Homo sapiens, UniProt P17509 132-218, K202E)
ALX4 [6] = target: ALX4 (Homo sapiens, UniProt Q9H161 200-286, Q225E)
ALX3 [7] = target: ALX3 (Homo sapiens, UniProt O95076 139-225, N203Q)
PAX4 [8] = target: T3, PAX4 (Homo sapiens, UniProt O43316 9-242, R200Q)
T3 sequence: T1 sequence with K192Q

ALX1 = ALX1 (Homo sapiens, UniProt Q15699 118-204, L144R)
PAX4 [9] = target: T4, PAX4 (Homo sapiens, UniProt O43316 9-242, F177V)
T4 sequence: T1 sequence with F169V, K192R

ALX3 [10] = target: ALX3 (Homo sapiens, UniProt O95076 139-225)
PAX4 [11] = target: T5, PAX4 (Homo sapiens, UniProt O43316 9-242, F177Y)
T5 sequence: T1 sequence with F169Y, K192R

ALX3 [12] = target: ALX3 (Homo sapiens, UniProt O95076 139-225, L168Q)
ALX3 [13] = target: ALX3 (Homo sapiens, UniProt O95076 139-225, L168V)
PAX4 [14] = target: T6, PAX4 (Homo sapiens, UniProt O43316 9-242, R227W)
T6 sequence: T1 sequence with K192R, R219W

ALX3 [15] = target: ALX3 (Homo sapiens, UniProt O95076 139-225, N203S)
MSX2 [16] = target: MSX2 (Homo sapiens, UniProt P35548 130-214)
MSX2 [17] = target: MSX2 (Homo sapiens, UniProt P35548 130-214, F161Y)
NKX2-6 = target: T7, NKX2-6 (Homo sapiens, UniProt A6NCS4 118-204, R150C)
T7 sequence: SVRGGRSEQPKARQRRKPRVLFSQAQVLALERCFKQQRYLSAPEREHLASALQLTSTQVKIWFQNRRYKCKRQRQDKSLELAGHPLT

MSX2 [18] = target: MSX2 (Homo sapiens, UniProt P35548 130-214, R199I)
Sequence of MSX2 (Homo sapiens, UniProt P35548 130-214, R199I) (P35548 130-214 R199I): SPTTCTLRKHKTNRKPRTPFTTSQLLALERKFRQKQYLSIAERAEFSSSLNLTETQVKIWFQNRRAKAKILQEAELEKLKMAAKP

Sequence of ALX4 (Homo sapiens, UniProt Q9H161 200-286, Q225E) (Q9H161 200-286 Q225E): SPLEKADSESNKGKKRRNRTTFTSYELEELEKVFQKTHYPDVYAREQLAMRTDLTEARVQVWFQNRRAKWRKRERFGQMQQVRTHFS
Sequence of ALX4 (Homo sapiens, UniProt Q9H161 200-286) (Q9H161 200-286): as the sequence (Q9H161 200-286 Q225E) above, with E26Q counted along it
Sequence of MSX2 (Homo sapiens, UniProt P35548 130-214) (P35548 130-214): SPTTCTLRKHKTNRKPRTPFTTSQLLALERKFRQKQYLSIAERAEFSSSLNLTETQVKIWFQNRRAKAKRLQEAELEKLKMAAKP
Sequence of ALX3 (Homo sapiens, UniProt O95076 139-225, N203Q) (O95076 139-225 N203Q): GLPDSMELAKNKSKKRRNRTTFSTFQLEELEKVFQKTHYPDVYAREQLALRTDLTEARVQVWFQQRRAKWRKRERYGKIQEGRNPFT
Sequence of ALX3 (Homo sapiens, UniProt O95076 139-225, L168V) (O95076 139-225 L168V): as the sequence (O95076 139-225 N203Q) above, with L30V, Q65N counted along it
Sequence of MSX2 (Homo sapiens, UniProt P35548 130-214, F161Y) (P35548 130-214 F161Y): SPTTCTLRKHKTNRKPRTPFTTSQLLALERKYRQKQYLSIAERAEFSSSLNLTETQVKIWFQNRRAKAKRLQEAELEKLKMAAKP
Sequence of ALX3 (Homo sapiens, UniProt O95076 139-225, L168Q) (O95076 139-225 L168Q): as the sequence (O95076 139-225 N203Q) above, with L30Q, Q65N counted along it
Sequence of ALX3 (Homo sapiens, UniProt O95076 139-225) (O95076 139-225): as the sequence (O95076 139-225 N203Q) above, with Q65N counted along it
Sequence of HOXC10 (Q9NYD6 254-340): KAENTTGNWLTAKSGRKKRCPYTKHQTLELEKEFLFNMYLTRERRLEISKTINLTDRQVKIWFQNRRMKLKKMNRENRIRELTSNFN
Sequence of ALX3 (Homo sapiens, UniProt O95076 139-225, N203S) (O95076 139-225 N203S): as the sequence (O95076 139-225 N203Q) above, with Q65S counted along it
Sequence of HOXB6 (P17509 132-218 K202E): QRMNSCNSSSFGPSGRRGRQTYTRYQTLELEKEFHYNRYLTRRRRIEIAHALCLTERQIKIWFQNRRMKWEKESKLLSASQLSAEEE
Sequence of ALX1 (Q15699 118-204 L144R): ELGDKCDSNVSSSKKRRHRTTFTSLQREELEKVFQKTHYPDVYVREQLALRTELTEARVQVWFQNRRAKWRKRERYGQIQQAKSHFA
Sequence of NKX3-2 (Homo sapiens, UniProt P78367 192-278) (P78367 192-278): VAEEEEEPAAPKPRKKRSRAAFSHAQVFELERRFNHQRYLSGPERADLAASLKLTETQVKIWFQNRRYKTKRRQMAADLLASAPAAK
Sequence of PRRX1 (P54821 80-166 F113S): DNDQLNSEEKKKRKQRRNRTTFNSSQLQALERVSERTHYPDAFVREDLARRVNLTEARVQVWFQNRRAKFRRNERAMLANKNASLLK
Sequence of NKX3-2 (Homo sapiens, UniProt P78367 192-278, P234S) (P78367 192-278 P234S): as the sequence (P78367 192-278) above, with P43S counted along it

**Q.** For AAGTACCG, which binding signal (HOXC10) is on record?
**A.** 11 upbm affinity estimate (log intensity, higher = more binding, comparable within an allelic series)

**Q.** What about the binding signal (NKX3-2 [1]) of the same sequence?
**A.** 12.4 upbm affinity estimate (log intensity, higher = more binding, comparable within an allelic series)

**Q.** What about the binding signal (NKX3-2 [2]) of the same sequence?
**A.** 12.5 upbm affinity estimate (log intensity, higher = more binding, comparable within an allelic series)

**Q.** Which binding signal (ALX4 [3]) does the source give for CATTCTAA here?
**A.** 9.79 upbm affinity estimate (log intensity, higher = more binding, comparable within an allelic series)

**Q.** How did the binding signal (ALX4 [3]) turn out when TAAGTCGA was run?
**A.** 10 upbm affinity estimate (log intensity, higher = more binding, comparable within an allelic series)

**Q.** How did the binding signal (ALX4 [3]) turn out when ATTAATTC was run?
**A.** 13.6 upbm affinity estimate (log intensity, higher = more binding, comparable within an allelic series)

**Q.** What about the binding signal (PAX4 [4]) of the same sequence?
**A.** 11.9 upbm affinity estimate (log intensity, higher = more binding, comparable within an allelic series)

**Q.** What about the binding signal (PRRX1) of the same sequence?
**A.** 11.1 upbm affinity estimate (log intensity, higher = more binding, comparable within an allelic series)

**Q.** What about the binding signal (PAX4 [5]) of the same sequence?
**A.** 12.5 upbm affinity estimate (log intensity, higher = more binding, comparable within an allelic series)

**Q.** And the binding signal (HOXB6)?
**A.** 9.98 upbm affinity estimate (log intensity, higher = more binding, comparable within an allelic series)

**Q.** What about the binding signal (ALX4 [6]) of the same sequence?
**A.** 12.7 upbm affinity estimate (log intensity, higher = more binding, comparable within an allelic series)

**Q.** What about the binding signal (ALX3 [7]) of the same sequence?
**A.** 8.41 upbm affinity estimate (log intensity, higher = more binding, comparable within an allelic series)

**Q.** What about the binding signal (PAX4 [8]) of the same sequence?
**A.** 12.1 upbm affinity estimate (log intensity, higher = more binding, comparable within an allelic series)

**Q.** What about the binding signal (ALX1) of the same sequence?
**A.** 11.1 upbm affinity estimate (log intensity, higher = more binding, comparable within an allelic series)

**Q.** And the binding signal (PAX4 [9])?
**A.** 10.7 upbm affinity estimate (log intensity, higher = more binding, comparable within an allelic series)

**Q.** What about the binding signal (ALX3 [10]) of the same sequence?
**A.** 12.2 upbm affinity estimate (log intensity, higher = more binding, comparable within an allelic series)

**Q.** What about the binding signal (PAX4 [11]) of the same sequence?
**A.** 11.2 upbm affinity estimate (log intensity, higher = more binding, comparable within an allelic series)

**Q.** And the binding signal (ALX3 [12])?
**A.** 10.2 upbm affinity estimate (log intensity, higher = more binding, comparable within an allelic series)

**Q.** And the binding signal (ALX3 [13])?
**A.** 9.68 upbm affinity estimate (log intensity, higher = more binding, comparable within an allelic series)

**Q.** And the binding signal (PAX4 [14])?
**A.** 11 upbm affinity estimate (log intensity, higher = more binding, comparable within an allelic series)

**Q.** And the binding signal (ALX3 [15])?
**A.** 8.51 upbm affinity estimate (log intensity, higher = more binding, comparable within an allelic series)

**Q.** ACATTACC was tested. Which binding signal (ALX4 [3]) did it give?
**A.** 10.7 upbm affinity estimate (log intensity, higher = more binding, comparable within an allelic series)

**Q.** How did the binding signal (HOXC10) turn out when TACTTAGA was run?
**A.** 10.8 upbm affinity estimate (log intensity, higher = more binding, comparable within an allelic series)

**Q.** What about the binding signal (MSX2 [16]) of the same sequence?
**A.** 11.1 upbm affinity estimate (log intensity, higher = more binding, comparable within an allelic series)

**Q.** What about the binding signal (MSX2 [17]) of the same sequence?
**A.** 10.9 upbm affinity estimate (log intensity, higher = more binding, comparable within an allelic series)

**Q.** Which results are given for CCACCGGC?
**A.** binding signal (NKX2-6): 9.32 upbm affinity estimate (log intensity, higher = more binding, comparable within an allelic series); binding signal (MSX2 [18]): 9.39 upbm affinity estimate (log intensity, higher = more binding, comparable within an allelic series); binding signal (ALX3 [7]): 7.68 upbm affinity estimate (log intensity, higher = more binding, comparable within an allelic series); binding signal (MSX2 [16]): 9.41 upbm affinity estimate (log intensity, higher = more binding, comparable within an allelic series); binding signal (ALX3 [10]): 7.64 upbm affinity estimate (log intensity, higher = more binding, comparable within an allelic series); binding signal (ALX3 [12]): 7.76 upbm affinity estimate (log intensity, higher = more binding, comparable within an allelic series); binding signal (ALX3 [13]): 7.67 upbm affinity estimate (log intensity, higher = more binding, comparable within an allelic series); binding signal (MSX2 [17]): 9.32 upbm affinity estimate (log intensity, higher = more binding, comparable within an allelic series); binding signal (ALX3 [15]): 7.64 upbm affinity estimate (log intensity, higher = more binding, comparable within an allelic series)

**Q.** How did the binding signal (ALX4 [3]) turn out when TCGGCCGA was run?
**A.** 7.94 upbm affinity estimate (log intensity, higher = more binding, comparable within an allelic series)

**Q.** And the binding signal (ALX4 [6])?
**A.** 8.39 upbm affinity estimate (log intensity, higher = more binding, comparable within an allelic series)

**Q.** Which binding signal (ALX4 [3]) does the source give for ATAAGCAC here?
**A.** 9.96 upbm affinity estimate (log intensity, higher = more binding, comparable within an allelic series)

**Q.** What about the binding signal (ALX4 [6]) of the same sequence?
**A.** 9.46 upbm affinity estimate (log intensity, higher = more binding, comparable within an allelic series)

**Q.** Which results are given for GCTCAAGC?
**A.** binding signal (ALX4 [3]): 8.08 upbm affinity estimate (log intensity, higher = more binding, comparable within an allelic series); binding signal (ALX4 [6]): 8.25 upbm affinity estimate (log intensity, higher = more binding, comparable within an allelic series)

**Q.** How did the binding signal (ALX4 [3]) turn out when CCGTCCCC was run?
**A.** 8.07 upbm affinity estimate (log intensity, higher = more binding, comparable within an allelic series)

**Q.** What about the binding signal (ALX4 [6]) of the same sequence?
**A.** 8.31 upbm affinity estimate (log intensity, higher = more binding, comparable within an allelic series)

**Q.** What does the source list for CTGTCCAC?
**A.** binding signal (ALX4 [3]): 7.93 upbm affinity estimate (log intensity, higher = more binding, comparable within an allelic series); binding signal (ALX4 [6]): 8.3 upbm affinity estimate (log intensity, higher = more binding, comparable within an allelic series)

**Q.** What does the source list for CGACATCC?
**A.** binding signal (ALX4 [3]): 7.95 upbm affinity estimate (log intensity, higher = more binding, comparable within an allelic series); binding signal (ALX4 [6]): 8.23 upbm affinity estimate (log intensity, higher = more binding, comparable within an allelic series)

**Q.** What does the source list for CTCGGGTC?
**A.** binding signal (ALX4 [3]): 8.18 upbm affinity estimate (log intensity, higher = more binding, comparable within an allelic series); binding signal (ALX4 [6]): 8.25 upbm affinity estimate (log intensity, higher = more binding, comparable within an allelic series)

**Q.** Which results are given for CTCTAGGA?
**A.** binding signal (ALX4 [3]): 8.21 upbm affinity estimate (log intensity, higher = more binding, comparable within an allelic series); binding signal (ALX4 [6]): 8.12 upbm affinity estimate (log intensity, higher = more binding, comparable within an allelic series)

**Q.** Which binding signal (ALX4 [3]) does the source give for TAAATTTA here?
**A.** 12.2 upbm affinity estimate (log intensity, higher = more binding, comparable within an allelic series)

**Q.** What about the binding signal (ALX4 [6]) of the same sequence?
**A.** 11 upbm affinity estimate (log intensity, higher = more binding, comparable within an allelic series)

**Q.** For CCCGACAG, which binding signal (ALX4 [3]) is on record?
**A.** 8.07 upbm affinity estimate (log intensity, higher = more binding, comparable within an allelic series)

**Q.** What about the binding signal (ALX4 [6]) of the same sequence?
**A.** 8.17 upbm affinity estimate (log intensity, higher = more binding, comparable within an allelic series)

**Q.** For TATTTTGA, which binding signal (ALX4 [3]) is on record?
**A.** 9.82 upbm affinity estimate (log intensity, higher = more binding, comparable within an allelic series)

**Q.** What about the binding signal (ALX4 [6]) of the same sequence?
**A.** 9.39 upbm affinity estimate (log intensity, higher = more binding, comparable within an allelic series)

**Q.** Which binding signal (ALX4 [3]) does the source give for CATGGGGG here?
**A.** 7.84 upbm affinity estimate (log intensity, higher = more binding, comparable within an allelic series)

**Q.** And the binding signal (ALX4 [6])?
**A.** 7.96 upbm affinity estimate (log intensity, higher = more binding, comparable within an allelic series)

**Q.** For CTCCCTTC, which binding signal (ALX4 [3]) is on record?
**A.** 7.88 upbm affinity estimate (log intensity, higher = more binding, comparable within an allelic series)

**Q.** And the binding signal (ALX4 [6])?
**A.** 8.19 upbm affinity estimate (log intensity, higher = more binding, comparable within an allelic series)

**Q.** With CCGCGAAG as the sequence, how does the binding signal (ALX4 [3]) read?
**A.** 8.14 upbm affinity estimate (log intensity, higher = more binding, comparable within an allelic series)

**Q.** And the binding signal (ALX4 [6])?
**A.** 8.32 upbm affinity estimate (log intensity, higher = more binding, comparable within an allelic series)

**Q.** How did the binding signal (ALX4 [3]) turn out when ACTTACCG was run?
**A.** 9.9 upbm affinity estimate (log intensity, higher = more binding, comparable within an allelic series)

**Q.** And the binding signal (ALX4 [6])?
**A.** 9.28 upbm affinity estimate (log intensity, higher = more binding, comparable within an allelic series)
